Screens deposited in PubChem by Broad Institute.
Sampled rows, rich in hits. Any-hit rate of the full collection: about 3.8%.
HSF-1 act: increases HSF-1 driven luciferase reporter signal; activation, % at 9 µM; NIH3T3-HGL HSF-1 luciferase reporter, MG132, 8 h; 100% = twice DMSO control signal; actives 1.7% (n = 300,000);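 active means mean replicate activation of at least 50% with a set share of replicates each reaching 50%; inconclusive means only one of those two conditions met; inactive means mean below 50% and too few replicates reaching it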;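 further: 0% = median of the neutral control wells and 100% = twice that signal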
esBAF inh: SWI/SNF esBAF complex inhibition. mouse ES cells, Bmi1-luciferase knock-in reporter, 24 h; 100% = twice the neutral-well signal. AID 602393. reporter increase, % at 12.5 µM. actives 2% (n = 350,000); in the data active means activation above about 40%; inconclusive means no clear call, values can overlap the other calls;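 further: 0% = median of the plate's neutral control wells and 100% = double that signal; a rise in the Bmi1 reporter signal indicates esBAF inhibition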
HSF1 inhib: HSF1 inhibition | NIH3T3-HGL HSE-luciferase, MG132-induced, luminescence 8 h; stronger effect = lower value | activity change, negative = inhibition, % at 7.5 µM (by protocol) | actives 0.77% (n = 300,000);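 active means more than half of replicate wells show activity change below -50%, luminescence cut by over half; inconclusive means some wells, but at most half, below -50%; inactive means no replicate well below -50%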;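 further: luciferase reports HSF-1 transcriptional activity via heat shock element; 0% = median of DMSO wells and -100% = zero luminescence signal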
Wnt act: activators of Wnt/beta-catenin signaling; activation, % at 9.35 µM; actives 1.2% (n = 300,000); Wnt/beta-catenin reporter cell assay, activator, plate reader; AID 743398; in the data active means activation above about 30%, passing the limit was not always enough; inconclusive means no clear call, values can overlap the other calls;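 further: 0% = neutral control wells and 100% = positive control wells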
MITF act: activators of MITF-driven TRPM1 promoter activity in SK-MEL-5 cells; SK-MEL-5 TRPM1-promoter luciferase, 24 h; % of positive control, neutral wells = 0; activation, % at 12.5 µM; actives 0.75% (n = 300,000); AID 588334;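 active means mean activation of at least 80% with every replicate also reaching 80%; inconclusive means mean reaches 80% but some replicate falls short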;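 further: 0% = neutral control wells and 100% = parthenolide positive control wells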
Active calls of the source: *; ? = inconclusive; nt = no result shown; ! = a repeat was not active.

SMILES | HSF-1 act | esBAF inh | HSF1 inhib | Wnt act | MITF act
C[C@H]1CN([C@@H](C)CO)C(=O)c2cc(NC(=O)Nc3ccc(C(F)(F)F)cc3)ccc2O[C@H]1CN(C)Cc1ccncc1 | nt | -5 | nt | nt | nt
CCCOc1ccc(C(=O)Nc2ccc3c(c2)OCO3)cc1 | 44 | 20 | 23 | 43* | 68
COCC#Cc1ccc2c(c1)O[C@H](CN(C)C)[C@H](C)CN([C@H](C)CO)S2(=O)=O | nt | 3 | nt | nt | nt
C[C@@H]1CN([C@@H](C)CO)C(=O)c2cc(NS(=O)(=O)c3cccs3)ccc2O[C@@H]1CN(C)Cc1ccc(-c2ccccc2)cc1 | nt | 0 | nt | nt | nt
CCN(CC)c1ccc(/C=N/NC(=O)c2ccoc2C)c(O)c1 | -9 | nt | 8 | 47* | -16
CC(C)C#Cc1cnc2c(c1)C(=O)N([C@@H](C)CO)C[C@H](C)[C@H](CN(C)C(=O)Nc1ccccc1F)O2 | nt | -5 | nt | nt | nt
CCOC(=O)/C(=C\c1ccc(Cl)cc1)c1nc2sc(C)c(C)c2c(=O)[nH]1 | 241* | nt | 185 | nt | -77
COc1ccc(S(=O)(=O)N[C@@H]2C=C[C@H](CC(=O)NCCc3ccncc3)O[C@@H]2CO)cc1 | nt | 1 | nt | nt | nt
OC[C@H]1Nc2ccc(C#Cc3ccccc3)cc2[C@@H]2[C@H]1CCN2Cc1nccs1 | nt | 13 | nt | nt | nt
Cc1noc(C)c1NC(=O)Nc1cccc2c1O[C@H](CN(C)C(=O)Nc1ccc3c(c1)OCO3)[C@@H](C)CN([C@@H](C)CO)C2=O | nt | 1 | nt | nt | nt
COCC(=O)N(C)C[C@@H]1Oc2cc(C#CCC(C)C)ccc2S(=O)(=O)N([C@H](C)CO)C[C@@H]1C | nt | 3 | nt | nt | nt
CCN(C(=O)c1cc2c(=O)n3cccc(C)c3nc2s1)C1CCCCC1 | -13 | 67* | -1 | -2 | 24
CCOc1ccc(OCCOCCOc2c(Cl)cccc2Cl)cc1 | 0 | 0 | 0 | nt | 3
C[C@@H]1CN([C@@H](C)CO)C(=O)Cc2cc(NC(=O)Cc3cn(C)c4ccccc34)ccc2O[C@H]1CN(C)Cc1ccccc1 | nt | -3 | nt | nt | nt
Nc1cc(Cl)ccc1C(=O)OCC(=O)NCc1cccs1 | nt | 53* | nt | 12 | 26
O=C(Nc1ccccn1)c1ccc(Cl)c(S(=O)(=O)N2CCCC2)c1 | 9 | 56* | 4 | 3 | 41
CCCN1CCC(=O)N([C@H](CSc2ccc(C)cc2)Cc2ccccc2)CC1 | -1 | -15 | 9 | -2 | 8
Cc1cc(N/N=C/c2ccc3c(c2)OCO3)nc2ccccc12 | 18 | nt | 9 | -1 | 98*
CC(=O)Nc1ccc(-c2cc(N)n(-c3ccccc3)n2)cc1 | -50 | nt | -46 | 44* | 48
Cc1cc(/C=N/NC(N)=S)c(C)n1-c1ccc(Br)cc1 | -20 | nt | -5 | -1 | -10
C[C@H]1CN([C@@H](C)CO)C(=O)Cc2cc(NC(=O)Nc3ccc(C(F)(F)F)cc3)ccc2O[C@H]1CN(C)C(=O)NC1CCCCC1 | nt | 2 | nt | nt | nt
CN(C)c1ccc(NC(=O)Nc2cccc(Cl)c2)cc1 | 29 | 54* | 26 | nt | 31
O=C(COC(=O)c1cc[n+]([O-])cc1)Nc1cccc(Cl)c1Cl | -70 | nt | -66* | 1 | 20
CCOC(=O)c1cccc(-c2c(-c3ccccc3)ncc3cc(OC)c(OC)cc23)c1 | nt | 67* | nt | -1 | 97*
C[C@@H]1CN([C@H](C)CO)C(=O)c2cc(C#CC3(O)CCCC3)cnc2O[C@H]1CN(C)S(C)(=O)=O | nt | 0 | nt | nt | nt
SMILES | HSF-1 act | esBAF inh | HSF1 inhib | Wnt act | MITF act
Cc1cc(C)c(C#N)c(SCc2nnc(-c3ccccc3[N+](=O)[O-])o2)n1 | 36 | 23 | 20 | 75* | 15
COc1ccc(CN(C)C[C@@H]2Oc3ccc(NC(=O)NC(C)C)cc3CC(=O)N([C@@H](C)CO)C[C@H]2C)cc1 | nt | 2 | nt | nt | nt
COCC(=O)N(C)C[C@@H]1Oc2cc(-c3cccnc3)ccc2S(=O)(=O)N([C@H](C)CO)C[C@@H]1C | nt | -4 | nt | nt | nt
O=C(NCC[C@H]1CC[C@H](NC(=O)C2CCC2)[C@@H](CO)O1)c1ccc(F)cc1 | nt | 2 | nt | nt | nt
O=C(COc1ccc(S(=O)(=O)N2CCOCC2)cc1)NCCCn1ccnc1 | -3 | 7 | 1 | 1 | 1
O=C(NC1CCCCC1)C(c1cccs1)N(C(=O)Cc1c[nH]c2ccccc12)c1ccc(F)cc1 (configuration not stated) | 51* | 4 | 39 | -5 | nt
N/C(=N\OC(=O)c1ccccc1)c1cccnc1 | 26 | 56* | 16 | 51* | 17
C=CCn1c(C)cc(C(=O)CSc2nnc(Cc3ccccc3)o2)c1C | 9 | 12 | 8 | nt | nt
CNC(=O)C[C@H]1CC[C@@H]2[C@H](COC[C@@H](O)CN2S(=O)(=O)c2ccccc2Cl)O1 | nt | -2 | nt | nt | nt
C[C@H](CO)N1C[C@H](C)[C@@H](CN(C)Cc2ccc(C(=O)O)cc2)Oc2ccc(NC(=O)Nc3cccc4ccccc34)cc2CC1=O | nt | 2 | nt | nt | nt
C[C@H](CO)N1C[C@H](C)[C@@H](CN(C)Cc2ccncc2)OCCCC[C@H](C)Oc2ccc(NC(=O)Nc3ccc(F)cc3)cc2C1=O | nt | -1 | nt | nt | nt
C/C(NC(=O)c1ccccc1F)=C1\C(=O)C[C@@H]2[C@H]1C2(C)C | 51* | ? | 27 | -1 | nt
CN(C)CC(=O)Nc1ccc2c(c1)[C@H]1C[C@@H](CC(=O)N3CCOCC3)O[C@@H](CO)[C@H]1O2 | nt | -4 | nt | nt | nt
C[C@H](CO)N1C[C@H](C)[C@@H](CN(C)C(=O)C2CCCCC2)Oc2ncc(/C=C/c3ccccc3)cc2C1=O | nt | -1 | nt | nt | nt
CCCNC(=O)N1[C@H](CO)[C@@H]2c3ccccc3N(C(=O)NC(C)C)C[C@@H]21 | nt | -1 | nt | nt | nt
O=C(Nc1ccc(F)c(Cl)c1)c1csc([C@@H]2O[C@H](CO)[C@H](O)[C@H](O)[C@H]2O)n1 | nt | -5 | nt | 1 | nt
O=C1c2ccccc2NC(c2ccccn2)N1c1ccc(Cl)cc1 (configuration not stated) | 22 | 61* | 9 | nt | 76
C(=N\Nc1nn[nH]n1)/c1ccccc1 | -11 | 0 | -8 | -1 | 0
CC(C)c1cc2cc3ccc(=O)oc3cc2o1 | 28 | 52* | 11 | -2 | 94*
C[C@H]1CCCCO[C@@H](CN(C)S(=O)(=O)c2cccs2)[C@@H](C)CN([C@@H](C)CO)C(=O)c2cc(NS(=O)(=O)c3ccccc3)ccc2O1 | nt | -1 | nt | nt | nt
CCOc1ccc2nc(N3CCC(C(=O)N4CCN(C5CCCCC5)CC4)CC3)sc2c1 | -6 | 65* | -4 | -4 | -2
COc1ccc(OC(=O)c2cnn(-c3ccccc3)c2C)cc1 | 41 | 67* | 26 | nt | 63
COc1ccc(NC(=O)c2ccc(-c3ccc(C(C)=O)cc3)o2)cn1 | nt | 45* | nt | 10 | 35
C=CCn1c2ccccc2c(=O)c2cc(C#CC[C@@H](C)O)ccc21 | nt | 52* | nt | 36* | 94*
Cc1noc(C)c1NC(=O)Nc1cccc2c1O[C@@H](CN(C)C(=O)NC(C)C)[C@@H](C)CN([C@@H](C)CO)C2=O | nt | -3 | nt | nt | nt
Oc1[nH]c2ccccc2c1N=Nc1ccccn1 | nt | 29 | nt | 2 | 27
Oc1ccccc1C=NNC(=S)Nc1ccc(F)cc1 | nt | -1 | nt | 12 | -3
S=C(NCCC1=CCCCC1)Nc1ccc(Cl)cc1 | 12 | 64* | 17 | 11 | 54
